# Reference: PubChem BioAssay AID588590 (National Center for Advancing Translational Sciences (NCATS), 2011)
# Among all 390,000 compounds or so, about 4,000 (1%) were called active. Where a call stands in place of a potency, no number is given. Another 7% or so got no clear call; they are omitted. The sample holds actives, similar compounds and a random draw of the others, so the mix is not that of the screen. Calls come from the whole dose curve; as a rule, active = well fitted inhibition curve with a large enough effect; inconclusive = small, poorly fitted or top-dose-only effect, or another doubt; inactive = no such curve, though single readings can be large or run the other way.
# Target: DNA polymerase iota (Homo sapiens) (UniProt Q9UNA4)
# Sequence (Q9UNA4 whole entry, looked up): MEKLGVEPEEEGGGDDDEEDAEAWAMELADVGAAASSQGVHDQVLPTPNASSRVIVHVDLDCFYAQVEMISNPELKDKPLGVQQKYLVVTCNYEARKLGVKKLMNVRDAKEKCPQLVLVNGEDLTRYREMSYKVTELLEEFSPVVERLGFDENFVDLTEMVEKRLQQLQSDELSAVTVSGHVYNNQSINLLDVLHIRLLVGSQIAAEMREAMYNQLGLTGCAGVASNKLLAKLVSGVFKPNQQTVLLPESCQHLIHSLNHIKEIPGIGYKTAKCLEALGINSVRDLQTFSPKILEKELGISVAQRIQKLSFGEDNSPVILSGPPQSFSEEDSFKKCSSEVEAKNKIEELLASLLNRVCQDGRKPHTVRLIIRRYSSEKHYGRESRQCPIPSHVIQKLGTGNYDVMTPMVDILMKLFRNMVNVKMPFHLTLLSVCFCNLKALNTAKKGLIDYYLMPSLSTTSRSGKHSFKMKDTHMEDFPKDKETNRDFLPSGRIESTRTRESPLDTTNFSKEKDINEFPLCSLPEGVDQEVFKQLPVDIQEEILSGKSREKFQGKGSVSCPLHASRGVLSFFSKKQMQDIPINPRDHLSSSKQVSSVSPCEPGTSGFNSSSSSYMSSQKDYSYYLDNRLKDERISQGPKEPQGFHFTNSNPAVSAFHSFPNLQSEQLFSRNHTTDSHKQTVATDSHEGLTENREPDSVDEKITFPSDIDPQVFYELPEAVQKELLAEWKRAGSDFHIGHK
# Assay: qHTS for Inhibitors of Polymerase Iota
# Conditions: Pol iota fluorescent replication assay, 10 min; series mostly up to 115 µM
# Source text: DNA polymerases, such as Pol iota, are specifically involved in DNA repair. Pol iota specifically plays an important role in translesion synthesis, where the normal high-fidelity DNA polymerases cannot proceed and DNA synthesis stalls. […] Thus, while pol eta's (and most likely iota's) normal function is to protect humans against the deleterious consequences of DNA damage, under certain conditions they can have deleterious effects on human health. As a consequence, we propose to utilize a high throughput replication assay to identify small molecule inhibitors of pol iota.
# In a collaboration between the National Institute of Child Health & Human Development (NICHD) and NIH Chemical Genomics Center, a high-throughput, fluorescent screen was developed to screen the NIH Molecular Libraries Small Molecule Repository (MLSMR). This screen is used to identify inhibitors of pol iota.
# NIH Chemical Genomics Center [NCGC]
# NIH Molecular Libraries Probe Centers Network [MLPCN]
# Assay Submitter (PI): Roger Woodgate, NICHD)
# Three microliters of reagents (buffer in column 3 and 4 as negative control and 10 nM Pol iota in columns 1, 2, and 5-48) will be dispensed into 1,536-well black solid-bottomed plate. Compounds (23 nL) will be transferred via Kalypsys pin tool equipped with 1536-pin array. The plates will then be incubated for 15 min at room temperature, and 1 µL substrate (50 nM final concentration) will be added to start the reaction and kinetically read twice at 0 min and 10 min on the Viewlux reader.
# Potency is the fitted concentration of half-maximal effect.
row,SMILES,Potency
1,COc1cccc(C(=O)Nc2ccc3oc(-c4ccc5ccccc5c4)nc3c2)c1,inactive
2,CCC(Sc1nnc(-c2ccc(OC)cc2)c(-c2ccc(OC)cc2)n1)C(=O)NC1CCCCC1 (configuration not stated),inactive
3,O=C(Cc1ccccc1)Nc1cccc(C(=O)N/N=C/c2ccco2)c1,inactive
4,CC(=O)c1ccc(S(=O)(=O)N2CCN(C(=O)/C=C/c3ccc4ccccc4n3)CC2)cc1,44.7 µM (active)
5,COc1cc2nc(SCC(=O)Nc3ccccc3F)n3nc(-c4ccccc4)nc3c2cc1OC,inactive
6,COc1ccc2[nH]c3c(C)c4cc[n+](C)cc4c(C)c3c2c1,12.6 µM (active)
7,Cc1ccc(S(=O)(=O)c2nc(-c3ccco3)oc2SCC(=O)Nc2ccc(F)cc2)cc1,inactive
8,Cc1ccc(OCC(=O)Nc2ccccc2C(=O)NC2CC2)cc1C,inactive
9,CCCNC(=O)C(CC)n1nc(CC)n2c(cc3oc(C)cc32)c1=O (configuration not stated),inactive
10,Cc1ccc(Nc2nnc(-c3ccc(C)c(S(=O)(=O)N4CCCCC4)c3)c3ccccc23)cc1,inactive
11,COc1cc(CCC(=O)OCC(=O)Nc2cccc(S(N)(=O)=O)c2)cc(OC)c1OC,inactive
12,OC(Cc1ccc2ccccc2n1)c1ccc(Cl)c(Cl)c1 (configuration not stated),inactive
13,CC(C)(C)n1ncc2c(=O)n(Cc3ccc(C(=O)c4ccccc4)cc3)cnc21,inactive
14,CCN(CC(=O)Nc1ccc(C)c(S(=O)(=O)N(C)C)c1)Cc1ccccc1,inactive
15,Cc1c(NC(=O)Cc2ccccc2)cccc1-c1nc2cccnc2s1,inactive
16,CC1CCN(S(=O)(=O)c2ccc3c(ccn3CCC(=O)NCc3ccc(N(C)C)cc3)c2)CC1,inactive
17,Cc1cccc(C)c1NC(=O)COC(=O)c1ccccc1O,inactive
18,O=C(NCc1ccco1)c1nc2ncccn2n1,inactive
19,COc1ccc(Cn2c(C(=O)O)c(CNCCc3cccs3)c3ccc(OC)cc32)cc1,inactive
20,CCOC(=O)C/C(C)=N\Nc1ccc([N+](=O)[O-])cc1[N+](=O)[O-],inactive
21,CC(C)N(C(=O)CSc1nnc(NC2CC2)s1)c1ccccc1,inactive
22,CC(=O)N(C1=C(Cl)C(=O)c2ccccc2C1=O)c1ccc(C(=O)O)cc1,3.16 µM (active)
23,CCOC(=O)N1CCc2c(sc3c2c(=O)n(-c2ccc(CC)cc2)c(=O)n3C)C1,inactive
24,Cc1nc2ccc(S(=O)(=O)NC(C(=O)NCc3ccccc3Cl)C(C)C)cc2s1 (configuration not stated),inactive
25,O=c1[nH]n(-c2ccc([N+](=O)[O-])cc2)c(=O)c2ccccc12,10 µM (active)
26,Cc1ccc(C)c2[nH]c(=O)c(CN(Cc3cccnc3)C(=S)NCc3ccco3)cc12,44.7 µM (active)
27,CCOc1n[nH]c(-c2ccccc2)n1,inactive
